For 16 compounds, Potency results are on record in PubChem BioAssay (NCATS).

Assay in all cases: qHTS profiling for inhibitors of Plasmodium falciparum proliferation (AID 504749); also: nearly all actives have a fitted effect of over 60% in size
Common to all, as to settings: P. falciparum in erythrocytes, SYBR Green DNA, 72 h; series mostly up to 28.7 µM
On the technique in general: Quantitative high-throughput screening tests each substance at several concentrations.

In one test the test system is CP335. In outline: (§1)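 Infected RBCs, 0.3% parasitemia/2.5% Hct final; cpd 72 h, 37 C, 5% CO2; lysis buffer with saponin/triton/SYBR Green I, o/n RT dark; FI 485/535; norm. to artemisinin (0.29 uM) and DMSO.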
A further test concerns DIV30. In outline: as §1
In a further test the test system is Dd2. The procedure, abridged:
as §1

The subject of a further test is ECU. In outline: as §1
Another test concerns CP305. The procedure, abridged: as §1
The subject of the next test is CP315. The procedure, abridged:
as §1

Another test relates to CP325. In outline:
as §1

The next test has as its system CP329. In outline:
as §1

A further test relates to DIV14. In outline: as §1
Another test concerns DIV17. In outline: as §1

SMILES strings stand for the structures. Inconclusive results are not listed. Active and inactive are the calls of the source. Calls follow the shape of the dose curve; as a rule, active = well fitted inhibition curve with a large enough effect; inconclusive = small, poorly fitted or top-dose-only effect; inactive = flat fitted curve, though single readings scatter.
Potency is read from the fitted curve at half-maximal effect.

With `CC1(C)O[C@@H]2C[C@@H]3[C@H]4C[C@@H](F)C5=CC(=O)C=C[C@]5(C)[C@@]4(F)[C@@H](O)C[C@]3(C)[C@]2(C(=O)CO)O1`, the Potency entry with CP335, with Dd2 and in the test with ECU was “inactive” in each case. In addition, the Potency in the test with DIV30 was 10700 nM (active).
In the case of `CCC1=C[C@@H]2CN(C1)Cc1c([nH]c3ccccc13)[C@@](C(=O)OC)(c1cc3c(cc1OC)N(C)[C@@H]1[C@@](O)(C(=O)OC)[C@H](OC(C)=O)[C@]4(CC)C=CCN5CC[C@]31[C@@H]54)C2`, the Potency in the test on CP305 is 3010 nM (active); with CP315, 3790 nM (active); in the test on CP325, 3790 nM (active); in the test on CP329, 3010 nM (active); in the test on CP335 it was 1690 nM (active); in the test on DIV14, 3790 nM (active). Moreover, the Potency was 3790 nM (active) in the test on DIV17, 4260 nM (active) in the test with DIV30, 891 nM (active) with Dd2 and 3980 nM (active) in the test on ECU.
As to `COC(=O)C1=C(C)NC(C)=C(C(=O)OCCN2CCN(C(c3ccccc3)c3ccccc3)CC2)C1c1cccc([N+](=O)[O-])c1` (stereo not drawn), the Potency with CP305 was 5360 nM (active); in the test on CP315 it was 4780 nM (active); in the test with CP325, 3790 nM (active); in the test with CP329 it was 4780 nM (active); in the test with CP335, 1690 nM (active); with DIV14, 3790 nM (active). For the same compound, the Potency in the test on DIV17 was 1690 nM (active); with DIV30 it was 1690 nM (active); in the test with Dd2, 1580 nM (active); with ECU, 2510 nM (active).
For `COC(=O)C[C@](O)(CCCC(C)(C)O)C(=O)O[C@@H]1C(OC)=C[C@]23CCCN2CCc2cc4c(cc2[C@H]13)OCO4`, the Potency with CP305 is 33.8 nM (active); with CP315 it was 23.9 nM (active); with CP325 it was 33.8 nM (active); in the test with CP335, 21.3 nM (active); in the test with DIV14 it was 26.9 nM (active); in the test with DIV17, 23.9 nM (active). In addition, the Potency in the test on DIV30 was 33.8 nM (active); with Dd2, 12.6 nM (active); with ECU, 17.8 nM (active).
With `C[C@H]1C[C@@H]2[C@@H]([C@@H](O)C[C@@]3(C)[C@H]2CC[C@]3(O)C(=O)CO)[C@@]2(C)C=CC(=O)C=C12`, the Potency entry in the test on CP305, with CP315, with CP325, in the test on CP329, with CP335 and in the test with DIV14 was “inactive” in each case. For the same compound, the Potency result with DIV17, in the test on DIV30, in the test with Dd2 and in the test on ECU was “inactive” throughout.
`COc1cc(C(=O)NS(=O)(=O)c2ccccc2C)ccc1Cc1cn(C)c2ccc(NC(=O)OC3CCCC3)cc12`: the Potency result in the test with CP305, with CP325, with CP329 and with ECU was “inactive” in each case.
Consider `COc1c(N2C[C@@H]3CCCN[C@H]3C2)c(F)cc2c(=O)c(C(=O)O)cn(C3CC3)c12`, for which the Potency entry in the test with CP315, in the test with CP325, in the test on CP329, in the test with CP335, in the test on DIV14 and in the test with DIV17 was “inactive” in each case. The Potency entry in the test on DIV30, with Dd2 and in the test on ECU was “inactive” throughout.
Turning to `Nc1ccn([C@@H]2CS[C@H](CO)O2)c(=O)n1`, the Potency result with CP305, in the test on CP315, in the test on CP325, in the test on CP329, with CP335 and with DIV14 was “inactive” each time. Further, the Potency result with DIV17, in the test on DIV30, in the test with Dd2 and in the test on ECU was “inactive” in each case.
As for `CC[C@H]1CN2CCc3cc(OC)c(OC)cc3[C@H]2C[C@@H]1C[C@@H]1NCCc2cc(OC)c(OC)cc21`, the Potency in the test with CP305 is 379 nM (active); with CP315 it was 757 nM (active); with CP325, 478 nM (active); with CP329, 379 nM (active); in the test with CP335, 379 nM (active); with DIV14, 379 nM (active). Besides, the Potency was 338 nM (active) with DIV17, 478 nM (active) in the test on DIV30, 178 nM (active) in the test with Dd2 and 316 nM (active) with ECU.
In the case of `O=C(O)CO.[NH2-].[NH2-].[Pt+2]`, the Potency entry in the test with CP305, in the test on CP315, with CP325, in the test with CP329, in the test on CP335 and with DIV14 was “inactive” each time. For the same compound, the Potency entry in the test on DIV30, in the test on Dd2 and in the test on ECU was “inactive” in each case.
As for `O=c1[nH]c(=O)n(C2CCCO2)cc1F` (stereo not drawn), the Potency result with CP305, in the test with CP315, in the test with CP325, with CP329, with CP335 and in the test on DIV14 was “inactive” each time. In addition, the Potency entry in the test with DIV17, with DIV30, in the test on Dd2 and in the test on ECU was “inactive” each time.
For `CN1c2cc(O)c(N=NC(N)=O)cc2CC1S(=O)(=O)O` (stereo not drawn), the Potency result in the test on CP305, in the test on CP315, in the test with CP325, in the test with CP329, in the test on CP335 and with DIV14 was “inactive” each time. Further, the Potency result in the test on DIV17, with DIV30, with Dd2 and in the test with ECU was “inactive” throughout.
Consider `Nc1ccn([C@@H]2O[C@H](CO)[C@H](O)C2(F)F)c(=O)n1`, for which the Potency with CP305 was 5360 nM (active); with CP315, 8490 nM (active); in the test with CP325 it was 2390 nM (active); in the test on CP329, 5360 nM (active); in the test on CP335 it was 2390 nM (active); with DIV14, 849 nM (active). Also, the Potency was 953 nM (active) in the test on DIV17, 2690 nM (active) with DIV30, 1780 nM (active) in the test on Dd2 and 5010 nM (active) in the test on ECU.
Turning to `Nc1ccc(S(=O)(=O)Nc2ncccn2)cc1`, the Potency entry with CP305, in the test with CP325, in the test with CP329, with CP335, in the test with DIV14 and with DIV17 was “inactive” in each case. For the same compound, the Potency entry in the test with DIV30, with Dd2 and in the test on ECU was “inactive” in each case.
Consider `CC(C)(C)NC(=O)[C@H]1CN(Cc2cccnc2)CCN1C[C@@H](O)C[C@@H](Cc1ccccc1)C(=O)N[C@H]1c2ccccc2C[C@H]1O`, for which the Potency was 13500 nM (active) with CP305; 12000 nM (active) with CP335; 13500 nM (active) with DIV14; 9530 nM (active) in the test with DIV30; 11200 nM (active) in the test with ECU.
Turning to `CC=CC1=C(C(=O)O)N2C(=O)[C@H](NC(=O)[C@H](N)c3ccc(O)cc3)[C@@H]2SC1`, the Potency result in the test on CP305, in the test on CP315, in the test with CP325, with CP329, with CP335 and in the test on DIV14 was “inactive” throughout. Also, the Potency result in the test on DIV30, with Dd2 and with ECU was “inactive” in each case.
